Test systems include SK-MEL-2 melanoma; EKVX NSCLC; SN12C renal; UO-31 renal; TK-10 renal; ACHN renal; CAKI-1 renal; A498 renal; CCRF-CEM leukemia; MOLT-4 leukemia; SR leukemia; RPMI-8226 leukemia; OVCAR-8 ovarian; OVCAR-5 ovarian; OVCAR-4 ovarian; SK-OV-3 ovarian; IGROV1 ovarian; OVCAR-3 ovarian; HS 578T breast; NCI/ADR-RES ovarian.
Holding throughout (test): NCI-60 one-dose screen, 48 h (100 = growth as untreated, 0 = no growth, -100 = all killed)
Conditions in all cases: 10 µM unless noted

Molecules are shown by their SMILES. This is part of a sample that, as a whole, favours compounds with a hit. Of some 83,000 tested, about 20% had one in any assay.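 Compound tested at a single concentration for 48 hours in 96-well plates; a percent growth value below 10 was scored as active.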 Values without a mark were called inactive. The source made the active and inactive calls.

In the case of `N/C(=N\c1nc2ccc([N+](=O)[O-])cc2s1)NC(=O)Nc1ccccc1Cl`, the growth was 88.1% with SK-MEL-2 melanoma; 58.4% in the assay on EKVX NSCLC; 25.5% in the assay on SN12C renal; -32.1% (active) in the assay on UO-31 renal; 17.8% in the assay on TK-10 renal; -41.4% (active) with ACHN renal. Also, the growth in the assay with CAKI-1 renal was 43.1%; with A498 renal, -5.78% (active); with CCRF-CEM leukemia, 74.9%; in the assay on MOLT-4 leukemia, 83.5%; with SR leukemia it was 23.6%; in the assay with RPMI-8226 leukemia, 60.7%. For the same compound, the growth in the assay on OVCAR-8 ovarian was 6.87% (active); with OVCAR-5 ovarian, 38.2%; in the assay with OVCAR-4 ovarian, -26.5% (active); with SK-OV-3 ovarian it was 24.2%; with IGROV1 ovarian, 55.8%; in the assay on OVCAR-3 ovarian, -52.8% (active). The values for the growth in the assay on HS 578T breast and in the assay on NCI/ADR-RES ovarian were 59.7% and 37.6%, respectively.
For the compound `Cn1cc(-c2cc3nc(-c4c[nH]c5ccccc45)cc(N)n3n2)c2ccccc21`, the growth in the assay on SK-MEL-2 melanoma was -65.5% (active); with EKVX NSCLC it was 55.1%; in the assay on SN12C renal, -78.5% (active); with UO-31 renal, -61.2% (active); in the assay on TK-10 renal, 8.91% (active); in the assay with ACHN renal it was -73.9% (active). Besides, the growth is 29.7% with CAKI-1 renal; 130% in the assay with A498 renal; -38.1% (active) with CCRF-CEM leukemia; -19.4% (active) in the assay on MOLT-4 leukemia; 8.18% (active) with SR leukemia; -21.9% (active) with RPMI-8226 leukemia. The growth was -73.6% (active) in the assay on OVCAR-8 ovarian; -39.4% (active) in the assay with OVCAR-5 ovarian; -39.9% (active) in the assay with OVCAR-4 ovarian; 43.2% in the assay on SK-OV-3 ovarian; -77.5% (active) in the assay on IGROV1 ovarian; -76.3% (active) in the assay with OVCAR-3 ovarian. The growth with HS 578T breast was -9.04% (active); with NCI/ADR-RES ovarian, -37.8% (active).
For the compound `C[C@@H]1CN(c2ccc3ncc(C#Cc4cncc(C(=O)Nc5ccc(CN6CCN(C)CC6)c(C(F)(F)F)c5)c4)n3n2)C[C@@H](C)O1`, the growth with SK-MEL-2 melanoma was -88.4% (active); in the assay with EKVX NSCLC it was -96% (active); in the assay on SN12C renal it was -66.5% (active); in the assay on UO-31 renal, -99.3% (active); in the assay with TK-10 renal, -98% (active); in the assay on ACHN renal, -95.3% (active). Also, the growth with CAKI-1 renal was -95.3% (active); with A498 renal, -99% (active); in the assay on CCRF-CEM leukemia, -36% (active); in the assay with MOLT-4 leukemia, 4.86% (active); with SR leukemia, -27.6% (active); in the assay with RPMI-8226 leukemia, -65% (active). For the same compound, the growth was -71.8% (active) with OVCAR-8 ovarian; -54.2% (active) with OVCAR-5 ovarian; -61.5% (active) in the assay with OVCAR-4 ovarian; -80.1% (active) in the assay with SK-OV-3 ovarian; -56.3% (active) with IGROV1 ovarian; -60.6% (active) in the assay with OVCAR-3 ovarian. The growth with HS 578T breast was -49.2% (active); in the assay with NCI/ADR-RES ovarian, -85.1% (active).
For `COc1cc(C2CC(c3ccc(Cl)cc3)=Nc3c(N)nc(N)nc3N2)ccc1Oc1nc(Nc2ccc(F)cc2)nc(N(C)C)n1` (stereo not given), the growth with SK-MEL-2 melanoma was 64.1%; with EKVX NSCLC, 49.6%; with SN12C renal it was 55.6%; in the assay with UO-31 renal, 34.6%; with TK-10 renal it was 72.1%; with ACHN renal, 62.3%. The growth was 35.3% in the assay on CAKI-1 renal; 59.5% with A498 renal; 47% in the assay on CCRF-CEM leukemia; -8.16% (active) in the assay with MOLT-4 leukemia; -47.5% (active) with SR leukemia; 15% in the assay with RPMI-8226 leukemia. Besides, the growth is 65% with OVCAR-8 ovarian; 96.6% with OVCAR-5 ovarian; 29% in the assay on OVCAR-4 ovarian; 79.3% with SK-OV-3 ovarian; 34% with IGROV1 ovarian; 65% with OVCAR-3 ovarian. For the same compound, the growth is 54% with HS 578T breast and 41.4% with NCI/ADR-RES ovarian.
As to `Cc1ccc(C(=O)Nc2cc(-n3ccnc3)cc(C(F)(F)F)c2)cc1-n1cc(-c2cnc3cccnn23)nn1`, the growth in the assay on SK-MEL-2 melanoma is 61.1%; in the assay with EKVX NSCLC, 117%; with SN12C renal, 105%; in the assay with UO-31 renal it was 61.4%; in the assay with TK-10 renal, 135%; in the assay on ACHN renal it was 97.8%. The growth is 113% in the assay on CAKI-1 renal; 180% with A498 renal; 96% in the assay with CCRF-CEM leukemia; 105% in the assay on MOLT-4 leukemia; 114% in the assay with SR leukemia; 85.2% in the assay on RPMI-8226 leukemia. Further, the growth is 103% in the assay with OVCAR-8 ovarian; 66.6% in the assay with OVCAR-5 ovarian; 104% with OVCAR-4 ovarian; 124% in the assay with SK-OV-3 ovarian; 104% in the assay on IGROV1 ovarian; 133% with OVCAR-3 ovarian. For the same compound, the growth was 94.9% with HS 578T breast and 115% in the assay on NCI/ADR-RES ovarian.
As for `COc1cc(/C=N/NC(=O)c2ccc(OCc3nc4ccc(C)cc4[nH]3)cc2)cc(OC)c1OC`, the growth with SK-MEL-2 melanoma is 68.1%; in the assay on EKVX NSCLC, 72.4%; with SN12C renal, 56.4%; in the assay with UO-31 renal it was 66.2%; in the assay on TK-10 renal, 83.2%; in the assay with ACHN renal, 69.6%. Also, the growth is 50.5% in the assay with CAKI-1 renal; 116% in the assay on A498 renal; 7.65% (active) in the assay on CCRF-CEM leukemia; 4.5% (active) with MOLT-4 leukemia; 0.64% (active) in the assay with SR leukemia; 7.31% (active) in the assay with RPMI-8226 leukemia. In addition, the growth was -30.8% (active) in the assay with OVCAR-8 ovarian; 88% in the assay with OVCAR-5 ovarian; 71.9% in the assay on OVCAR-4 ovarian; 106% with SK-OV-3 ovarian; 50.5% in the assay on IGROV1 ovarian; 29.5% with OVCAR-3 ovarian. The figures for the growth in the assay with HS 578T breast and with NCI/ADR-RES ovarian were 63.1% and 91.6%, respectively.
Consider `Cc1ccc2c(c1)/C(=C/C(=O)c1cc3ccccc3oc1=O)C(=O)N2`, for which the growth in the assay on SK-MEL-2 melanoma is 72.6%; in the assay on EKVX NSCLC, 78.2%; in the assay with SN12C renal, 67.8%; with UO-31 renal, 55.2%; in the assay with TK-10 renal, 80.7%; in the assay with ACHN renal, -63.2% (active). Moreover, the growth in the assay on CAKI-1 renal is 76.9%; in the assay on A498 renal it was 128%; with CCRF-CEM leukemia it was 3.14% (active); in the assay on MOLT-4 leukemia, 32.8%; in the assay on SR leukemia it was 6.51% (active); in the assay with RPMI-8226 leukemia, 36.7%. Besides, the growth was 54.9% with OVCAR-8 ovarian; 77.4% with OVCAR-5 ovarian; 53.9% in the assay with OVCAR-4 ovarian; 100% in the assay with SK-OV-3 ovarian; 102% in the assay with IGROV1 ovarian; -0.742% (active) with OVCAR-3 ovarian. Further, the growth with HS 578T breast is 78%; with NCI/ADR-RES ovarian, 65.9%.
In the case of `Cc1cn(-c2cc(NC(=O)c3ccc(C)c(-n4cc(-c5cnc6cccnn56)nn4)c3)cc(C(F)(F)F)c2)cn1`, the growth in the assay with SK-MEL-2 melanoma is 64.9%; in the assay with EKVX NSCLC, 98.9%; in the assay with SN12C renal it was 85.9%; in the assay with UO-31 renal, 58.2%; in the assay with TK-10 renal it was 111%; in the assay on ACHN renal, 85.7%. Also, the growth in the assay with CAKI-1 renal is 94.7%; in the assay on A498 renal, 185%; with CCRF-CEM leukemia it was 54.6%; in the assay on MOLT-4 leukemia, 38.9%; in the assay with SR leukemia, 23.2%; in the assay on RPMI-8226 leukemia, 53.9%. Also, the growth with OVCAR-8 ovarian was 92.4%; in the assay on OVCAR-5 ovarian, 58.3%; in the assay on OVCAR-4 ovarian, 100%; in the assay on SK-OV-3 ovarian it was 124%; in the assay on IGROV1 ovarian, 88.7%; in the assay on OVCAR-3 ovarian, 124%. Further, the growth is 108% with HS 578T breast and 94.5% with NCI/ADR-RES ovarian.

Values taken from PubChem BioAssay (NCI).
